Several values for one entry are separate records, joined by “and”; a condition that tells them apart may be missing. Equal values may be shown once. In all, about 5,500 compounds went through this assay and about 2,000 (36%) were called active. Another 18% or so got no clear call; they are omitted. Cut-off read from the data, not from the text of the source: active = normalized growth mostly below about 0.91 (no sharp cut-off); inconclusive = no clear call, values can overlap the other calls; inactive = mostly above about 0.92. Some of the results follow.
Test: chemical genetic growth profiling, strain panel (AID 1159580);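 note: tested at 20 µM; growth read once vehicle control cultures reached saturation at 30 °C; 1 = growth at the plate median or of vehicle wells; lower values mean less growth of the strain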
Conditions: S. cerevisiae deletion strains, growth OD

Measured: normalized growth

O=C(/C=C/C=C/c1ccc2c(c1)OCO2)N1CCCCC1
inactive: locus YAL013W, strain DEP1, stronger effect = lower value 0.962 | locus YAL021C, strain ccr4, stronger effect = lower value 0.965 | locus YAL030W, strain snc1, stronger effect = lower value 0.959 | locus YBL061C, strain skt5, stronger effect = lower value 0.949 | locus YBR021W, strain FUR4, stronger effect = lower value 0.893 | locus YBR023C, strain chs3, stronger effect = lower value 0.92 | locus YBR171W, strain sec66, stronger effect = lower value 0.91 | locus YBR229C, strain ROT2, stronger effect = lower value 0.969 | locus YBR231C, strain swc5, stronger effect = lower value 0.951 | locus YBR279W, strain paf1, stronger effect = lower value 0.952 | locus YCL016C, strain dcc1, stronger effect = lower value 0.915 | locus YCL029C, strain bik1, stronger effect = lower value 0.954 | locus YCL061C, strain MRC1, stronger effect = lower value 0.943 | locus YCR088W, strain abp1, stronger effect = lower value 0.945 | locus YDL005C, strain med2, stronger effect = lower value 0.975 | locus YDL035C, strain GPR1, stronger effect = lower value 0.922 | locus YDL040C, strain nat1, stronger effect = lower value 0.966 | locus YDL074C, strain BRE1, stronger effect = lower value 0.835 | locus YDL101C, strain DUN1, stronger effect = lower value 0.969 | locus YDL134C, strain PPH21, stronger effect = lower value 0.944 | locus YDL185W, strain tfp1, stronger effect = lower value 0.94 | locus YDL192W, strain arf1, stronger effect = lower value 0.939 | locus YDR001C, strain nth1, stronger effect = lower value 0.936 | locus YDR069C, strain doa4, stronger effect = lower value 0.998 | locus YDR101C, strain arx1, stronger effect = lower value 0.931 | locus YDR150W, strain NUM1, stronger effect = lower value 0.986 | locus YDR159W, strain sac3, stronger effect = lower value 0.955 | locus YDR162C, strain NBP2, stronger effect = lower value 0.93 | locus YDR297W, strain sur2, stronger effect = lower value 0.965 | locus YDR334W, strain swr1, stronger effect = lower value 0.968 | locus YDR335W, strain msn5, stronger effect = lower value 0.96 | locus YDR388W, stronger effect = lower value 0.931 | locus YEL003W, strain gim4, stronger effect = lower value 0.94 | locus YEL037C, strain rad23, stronger effect = lower value 0.946 | locus YEL061C, strain CIN8 (second series), stronger effect = lower value 0.969 | locus YEL061C, strain CIN8, stronger effect = lower value 0.971 | locus YER016W, strain bim1, stronger effect = lower value 0.948 | locus YER110C, stronger effect = lower value 0.951 | locus YER111C, strain swi4, stronger effect = lower value 0.986 | locus YER155C, strain BEM2, stronger effect = lower value 0.963 | locus YER167W, strain BCK2, stronger effect = lower value 0.907 | locus YFR010W, strain ubp6, stronger effect = lower value 0.974 | locus YGL078C, strain dbp3, stronger effect = lower value 0.957 | locus YGL167C, strain pmr1, stronger effect = lower value 0.945 | locus YGL173C, strain kem1, stronger effect = lower value 0.926 | locus YGL227W, strain vid30, stronger effect = lower value 0.948 | locus YGL240W, strain doc1, stronger effect = lower value 0.919 | locus YGL248W, strain PDE1, stronger effect = lower value 0.938 | locus YGR078C, strain PAC10, stronger effect = lower value 0.871 | locus YHR013C, strain ard1, stronger effect = lower value 0.951 | locus YHR027C, strain rpn1, stronger effect = lower value 0.959 | locus YHR030C, strain SLT2, stronger effect = lower value 0.939 and 0.975 | locus YHR079C, strain IRE1 (second series), stronger effect = lower value 0.937 | locus YHR079C, strain IRE1, stronger effect = lower value 0.977 | locus YHR094C, strain hxt1, stronger effect = lower value 0.954 | locus YHR129C, strain ARP1, stronger effect = lower value 0.973 | locus YHR200W, strain rpn10, stronger effect = lower value 0.925 | locus YIL066C, strain RNR3, stronger effect = lower value 0.94 | locus YIL073C, strain SPO22, stronger effect = lower value 0.864 | locus YIL125W, strain kgd1, stronger effect = lower value 0.96 | locus YIR030C, strain dcg1, stronger effect = lower value 0.941 | locus YJL092W, strain hpr5, stronger effect = lower value 0.947 | locus YJL095W, strain BCK1 (second series), stronger effect = lower value 0.935 | locus YJL115W, strain asf1, stronger effect = lower value 0.984 | locus YJL134W, strain LCB3, stronger effect = lower value 0.978 | locus YJL154C, strain vps35, stronger effect = lower value 0.96 | locus YJL166W, strain qcr8, stronger effect = lower value 0.93 | locus YJL168C, strain set2, stronger effect = lower value 0.945 | locus YJL187C, strain SWE1 (second series), stronger effect = lower value 0.942 | locus YJL187C, strain SWE1, stronger effect = lower value 0.967 | locus YJR043C, strain POL32, stronger effect = lower value 0.862 | locus YJR066W, strain TOR1, stronger effect = lower value 0.955
0.779 (active) and 0.987 (inactive): locus YJL095W, strain BCK1, stronger effect = lower value
active: locus YAL026C, strain drs2, stronger effect = lower value 0.885 | locus YBR009C, strain hhf1, stronger effect = lower value 0.907 | locus YCL011C, strain gbp2, stronger effect = lower value 0.889 | locus YCL069W, strain vba3, stronger effect = lower value 0.904 | locus YDR137W, strain rgp1, stronger effect = lower value 0.687 | locus YDR195W, strain ref2 1.23 [resistant] | locus YDR318W, strain mcm21, stronger effect = lower value 0.895 | locus YDR392W, strain spt3, stronger effect = lower value 0.599 | locus YDR502C, strain sam2, stronger effect = lower value 0.888 | locus YER015W, strain faa2, stronger effect = lower value 0.922 | locus YER155C, strain BEM2 (second series), stronger effect = lower value 0.696 | locus YGL086W, strain mad1, stronger effect = lower value 0.923 | locus YGL253W, strain hxk2, stronger effect = lower value 0.873 | locus YGR135W, strain pre9, stronger effect = lower value 0.886 | locus YGR229C, strain SMI1, stronger effect = lower value 0.732 | locus YGR252W, strain gcn5, stronger effect = lower value 0.732 | locus YHR142W, strain chs7, stronger effect = lower value 0.857 | locus YJL129C, strain trk1, stronger effect = lower value 0.855 | locus YJL164C, strain tpk1, stronger effect = lower value 0.904

From PubChem BioAssay AID1159580 (chemical genetic matrix, 2015)
